# Reference: ChEMBL document CHEMBL3988442, “University of Dundee, Small-Polar-MMV Screening Library” (2021)
# Screen size: about 53,000 compounds; about 900 (1.7%) showed an effect of 50% or more. The sample holds strong results, similar compounds and a random draw of the others, so the mix is not that of the screen.
# Test system: Mycobacterium tuberculosis
# Assay: Cornell - Phenotypic assay to identify agents that inhibit growth of Mycobacterium tuberculosis
# Type: functional
# Design: scale not given: direction of the effect not stated beside the values
# Conditions: 10 mM as filed; unlikely as a test dose
row,SMILES,Percent Effect [%]
1,Cc1cccc(-c2noc(C)c2C(=O)NC2CCCOC2)c1.O=C(O)CC(O)(CC(=O)O)C(=O)O (stereo not drawn),20.12
2,COc1cc(C#N)ccc1OC12CCCN(CC1)C2 (stereo not drawn),14.23
3,COc1ccc(-c2cc(C(=O)N3N=C(C)CC3(O)C(F)(F)F)[nH]n2)cc1 (stereo not drawn),-4.762
4,Cc1cc(N2CCC(Cc3ccncc3)C2)ncn1 (stereo not drawn),-20.77
5,COC(=O)C(NC(=O)Nc1ccc(C(C)=O)cc1)C(C)C (stereo not drawn),6.824
6,COCC1CCN(C(=O)c2cn(Cc3ccccc3C(F)(F)F)nn2)C1 (stereo not drawn),62.81
7,O=C(NCCc1c[nH]c2ccccc12)C1(n2cnnn2)CCCCC1,25.7
8,O=C(NCC1CCOC1)c1cc(-c2ccc(Cl)cc2)n[nH]1 (stereo not drawn),-7.527
9,CCOc1ccccc1-n1c(C2CC(=O)N(C)C2)n[nH]c1=O (stereo not drawn),-16.7
10,OCCN1CCCC(c2cccc(-c3ccccc3F)n2)C1 (stereo not drawn),-3.425
11,Cc1cc2nc(C(C)C)cc(N3CCSCC3)n2n1,-12.34
12,Cc1cc(C)nc(N2CCc3ccc(OC(F)F)cc3C2)n1,108.4
13,O=S(=O)(NCCCn1cncn1)c1ccc2c(c1)OCCO2,-20.65
14,CCCc1nnc(N2CCN(c3ccccc3Cl)CC2)o1,51.83
15,COC(=O)c1sccc1S(=O)(=O)N1CCC(Oc2ncccc2Cl)CC1,63.53
16,Cc1nn(C)c(N2CCCN(C)CC2)c1CNC(=O)CC1CCCC1,23.58
17,COCC(=O)N(Cc1ccc2[nH]ccc2c1)C1CC1,26.94
18,CC(C)(C)C(=O)NS(=O)(=O)c1ccc(F)cc1C(F)(F)F,31.3
19,COc1cccc(/C=C/CCN2CCC(C(=O)N3CCCC3)CC2)c1,9.134
20,CC(=O)NCc1ccc(-c2ccccc2C(=O)O)cn1,56.71
21,CN(C)C1Cc2ccccc2N(S(=O)(=O)c2ccc(C#N)cc2)C1 (stereo not drawn),12.67
22,CC(=O)N1CCN(C(C)c2ccc(Br)cc2)CC1 (stereo not drawn),29.59
23,CCSc1cccc(NCc2cccnc2)c1,12.75
24,CC(c1cccnc1)N(C)C(=O)NCCOc1ccc(C#N)cc1 (stereo not drawn),12.58
25,Cc1cc(NC2CCN(c3ccc(F)cc3)CC2)n2nc(C)cc2n1,39.2
26,Cc1nc(N(C)C)cc(C2(C)CCCNC2)n1 (stereo not drawn),54.11

row,SMILES,Percent Effect [%]
1,O=C(COc1ccc2c(c1)CCC2)N1CCCC1c1ccc[nH]1 (stereo not drawn),107.5
2,CCCNc1nc(CS(=O)(=O)c2ccccc2)cs1,-0.8742
3,CS(=O)(=O)C1CCN(S(=O)(=O)c2ccc(F)c(F)c2)CC1,25.65
4,NC(=O)NCC(=O)N1CCCC(OCc2cccnc2)C1 (stereo not drawn),-45.31
5,COc1cccc(CN(C)C(=O)CCC(=O)c2ccc(Cl)cc2)c1OC,54.4
6,Cc1cccc(CN2CCC3(CCN(Cc4ccccn4)C3)C2=O)c1.O=C(O)C(F)(F)F.O=C(O)C(F)(F)F (stereo not drawn),1.967
7,CCc1cc(-c2ccnc3c2ccn3C)nc(N2CCOCC2)n1,3.05
8,CN(C)c1cc2c(nn1)CCN(C(=O)C1Cc3ccccc3S1)C2 (stereo not drawn),54.31
9,CN1CCCC(c2cccc(CCC(N)=O)n2)C1 (stereo not drawn),-6.826
10,CN(C)c1ncc(C2Nc3cc(Cl)ccc3C3=NCCCN32)cn1.Cl (stereo not drawn),8.449
11,CN(C)C(=O)N1C[C@@H]2CC[C@H](C1)N(Cc1nnc(-c3ccco3)o1)C2,-11.16
12,Cn1ccnc1-c1ccc(NCCC2COc3ccccc3O2)nn1 (stereo not drawn),46.99
13,CCn1nc(C)c2ncnc(N(C)C)c21,-48.95
14,CC(C)c1nn(C)c(N(C)C)c1CNC1CCC(O)CC1 (stereo not drawn),21.48
15,CCOC1Sc2nnc(C)n2N=C1c1ccc(F)cc1 (stereo not drawn),27.03
16,CCn1cc(CNC(=O)C(C)C)cn1,7.058
17,Cn1cncc1CN1CCCC1c1cncc(Oc2ccc(Cl)cc2)n1 (stereo not drawn),-20.26
18,Fc1cccc(CN2CCC(c3noc(-c4ccccn4)n3)CC2)c1F,10.24
19,Cc1cc(CN(C)C(=O)CN2CCCCCC2=O)no1,6.807
20,CN(C)C(=O)[C@@H]1CCO[C@@H]2CCN(CCc3ccccc3)C[C@@H]21.O=C(O)C(F)(F)F,4.406
21,COc1cccc(CC2CCCN2Cc2nccn2C)c1 (stereo not drawn),13.47
22,Cc1[nH]/c(=N\C(=O)c2csc(NCC(C)C)n2)sc1C,105.2
23,O=C1CCC2(CCN(Cc3cscn3)CC2)CN1CCCO,5.461
24,COc1ccc(C2SCC(=O)Nc3n[nH]cc32)c(OC)c1OC (stereo not drawn),-14.08
25,CC1CCC(NS(=O)(=O)CC(=O)Nc2ccc(N3CCCC3)cn2)CC1 (stereo not drawn),-5.738
26,CCOc1ncccc1CNCc1c(C(C)C)nn(C)c1N(C)C,-29.31

row,SMILES,Percent Effect [%]
1,Cc1nonc1CNC(=O)C(C)Oc1cccc(F)c1 (stereo not drawn),53.11
2,CCNC(=O)N(Cc1cccc(OC)c1)C1CCC(O)CC1 (stereo not drawn),21.75
3,CCc1c(O)nc(SCC(=O)c2ccccc2)n(-c2ccccc2)c1=O,13.57
4,Cc1cc(NC(=O)Cc2ccccc2O)cnc1N1CCCCC1,28.35
5,CCn1c(C2CCCN2Cc2noc(C(C)(C)C)n2)nc2ccccc21 (stereo not drawn),13.86
6,CC(NCc1cc(F)ccc1F)c1ccc(OCC(=O)NC2CC2)cc1 (stereo not drawn),-52.24
7,c1ccc(-c2cc(CN3C[C@H]4CC[C@H]3C4)on2)cc1,18.4
8,Fc1cccc(N2CCCC3(CN(Cc4nccs4)CCO3)C2)c1.O=C(O)C(F)(F)F.O=C(O)C(F)(F)F (stereo not drawn),39.92
9,O=C(C1CCOCC1)N1CCC(O)(Cn2ccc3ccncc32)CC1,-3.808
10,O=C(NCC(O)c1ccsc1)Nc1cccs1 (stereo not drawn),98.83
11,CCc1ccc(-c2cc(C(F)(F)F)nc(N3CCC(N)CC3)n2)cc1,105.7
12,COc1cccc(NC(=O)NCc2cnn(C)c2)c1,2.363
13,Cc1cnc(CN2CCC(N(C)Cc3nnc(C4CC4)n3C)C2)cn1 (stereo not drawn),8.133
14,COc1ccc(-c2nc(CNC(C)Cn3cccn3)cs2)cc1 (stereo not drawn),49.5
15,COc1cccc(N2CCN(Cc3ccc4[nH]ccc4c3)CC2=O)c1,56.6
16,CCS(=O)(=O)N1CCc2ccc(NC(=O)Nc3ccccc3)cc21,24.03
17,Cc1cccnc1CN1CCN(c2noc(-c3ccccc3)n2)CC1,16.84
18,O=C(C1CC1)N(Cc1ccc2cc[nH]c2c1)C1CC1,42.2
19,Cc1cccc(CN2Cc3ccnn3CC(COCC3CC3)C2)n1.O=C(O)C(F)(F)F (stereo not drawn),10.51
20,Cc1ccc(NCc2cccc3cn[nH]c23)cc1OC1CCOC1 (stereo not drawn),50.19
21,CCCn1nnc(NCc2cc(Br)cc(Br)c2OC)n1,40.71
22,Cn1ncc2c(NCC3CCCN3c3cccnn3)ncnc21 (stereo not drawn),19.68
23,Fc1ccc(C(NCc2nnc(C3CC3)o2)C2CCC2)cc1 (stereo not drawn),14.86
24,Cc1ccc(NCC2(O)CCNCC2)cc1C,-25.1
25,Cc1cc(C)n(CC2CN(CC(=O)NC3CCCCC3)CCO2)n1 (stereo not drawn),-10.09
26,O=C(O)CC(CC(=O)N(Cc1ccsc1)C1CC1)c1cccs1 (stereo not drawn),15.88

row,SMILES,Percent Effect [%]
1,CC1(c2ccccc2)CCCN(Cc2cncn2C2CCCC2)C1 (stereo not drawn),105.1
2,O=C(C1CCN(c2ccnc3ccc(Br)cc23)CC1)N1CCOCC1,-18.98
3,O=C(CN(CC(O)c1ccc(F)cc1)C1CC1)NC1CCOCC1 (stereo not drawn),2.353
4,O=C(Nc1cccc(CN2CCC(CO)CC2)c1)c1cc(Cl)c[nH]1,-16.48
5,COc1ccccc1OCCNCCn1cccn1,4.031
6,CCOCC(=O)N1C[C@@H]2CC[C@H](Oc3ccccc3)[C@@H]2C1,-14.06
7,CNC(=O)c1cn[nH]c1C1CCN(Cc2ccccc2F)C1 (stereo not drawn),-6.719
8,CCn1c(C)cc(C(=O)N2CCC(Nc3cccnn3)CC2)c1C,7.118
9,O=C(CCCOCc1ccccc1)N1CCCC(c2ncc[nH]2)C1 (stereo not drawn),18.83
10,Cn1ccnc1CN1CCC2(CCC(=O)N2CCN2CCCC2)CC1.O=C(O)C(F)(F)F.O=C(O)C(F)(F)F,19.98
11,COCc1ncc(CN2CCC3(CCNC(=O)CC3)CC2)cn1,18.36
12,Br.Cc1ccccc1OC1CCN(CC(=O)Nc2ccn(C)n2)CC1,51.43
13,CCOc1ccccc1CN(C)C(=O)CN1C(=O)OC[C@@H]1C(C)C,-25.38
14,COC[C@@H]1CCC[C@]12CN(CCc1ccccc1)CCO2.O=C(O)C(F)(F)F,-4.553
15,Cc1nccc(CC2COCCN(c3cnccn3)C2)n1 (stereo not drawn),-7.582
16,CC(=O)N1CCC2(C1)CN(S(=O)(=O)c1ccccc1)C2,13.22
17,COc1ccc(CNC(C)c2cnn(C)c2)cc1OC1CCCC1 (stereo not drawn),9.224
18,Cn1cc(N2C(=O)CC[C@@H]3[C@H]2CCN3C(=O)c2cscn2)cn1.O=C(O)C(F)(F)F,15.97
19,CCc1noc(C(C)N2CCN(c3ccc(C#N)cn3)CC2)n1 (stereo not drawn),-10.8
20,Cc1cc(C)cc(OCCCn2nc3ccccn3c2=O)c1,34.72
21,O=C1CCCN1c1cccc(N2CCC(NCCc3cscn3)CC2)c1,24.64
22,O=S(=O)(Nc1cnc(N2CCOCC2)nc1)c1ccc(C(F)(F)F)cc1,57.68
23,Cc1cnc(-c2nc(NC3CC3)ncc2-c2cc(C)no2)cn1,-18.55
24,Cc1cc(CN2CCCC2c2noc(C3CC3)n2)c2ccccc2n1 (stereo not drawn),12.61
25,CCOCCN(C)C(c1cccnc1)c1ccc(F)cc1F (stereo not drawn),14
